Reference: paper PMC4336329 (PLoS ONE, 2015)
The whole screen tested about 310,000 compounds, of which about 14,000 (4.5%) showed an effect of 50% or more. The effect is printed as a negative number. Only a selection was taken, and strong results are over-represented in it overall.

These compounds were tested against human ether-à-go-go-related gene (hERG) potassium channel (human, UniProt Q12809) (assay: primary screen, population patch clamp on CHO cells stably expressing hERG; higher = less effect of the substance).
human ether-à-go-go-related gene (hERG) potassium channel, sequence (Q12809 whole entry, looked up): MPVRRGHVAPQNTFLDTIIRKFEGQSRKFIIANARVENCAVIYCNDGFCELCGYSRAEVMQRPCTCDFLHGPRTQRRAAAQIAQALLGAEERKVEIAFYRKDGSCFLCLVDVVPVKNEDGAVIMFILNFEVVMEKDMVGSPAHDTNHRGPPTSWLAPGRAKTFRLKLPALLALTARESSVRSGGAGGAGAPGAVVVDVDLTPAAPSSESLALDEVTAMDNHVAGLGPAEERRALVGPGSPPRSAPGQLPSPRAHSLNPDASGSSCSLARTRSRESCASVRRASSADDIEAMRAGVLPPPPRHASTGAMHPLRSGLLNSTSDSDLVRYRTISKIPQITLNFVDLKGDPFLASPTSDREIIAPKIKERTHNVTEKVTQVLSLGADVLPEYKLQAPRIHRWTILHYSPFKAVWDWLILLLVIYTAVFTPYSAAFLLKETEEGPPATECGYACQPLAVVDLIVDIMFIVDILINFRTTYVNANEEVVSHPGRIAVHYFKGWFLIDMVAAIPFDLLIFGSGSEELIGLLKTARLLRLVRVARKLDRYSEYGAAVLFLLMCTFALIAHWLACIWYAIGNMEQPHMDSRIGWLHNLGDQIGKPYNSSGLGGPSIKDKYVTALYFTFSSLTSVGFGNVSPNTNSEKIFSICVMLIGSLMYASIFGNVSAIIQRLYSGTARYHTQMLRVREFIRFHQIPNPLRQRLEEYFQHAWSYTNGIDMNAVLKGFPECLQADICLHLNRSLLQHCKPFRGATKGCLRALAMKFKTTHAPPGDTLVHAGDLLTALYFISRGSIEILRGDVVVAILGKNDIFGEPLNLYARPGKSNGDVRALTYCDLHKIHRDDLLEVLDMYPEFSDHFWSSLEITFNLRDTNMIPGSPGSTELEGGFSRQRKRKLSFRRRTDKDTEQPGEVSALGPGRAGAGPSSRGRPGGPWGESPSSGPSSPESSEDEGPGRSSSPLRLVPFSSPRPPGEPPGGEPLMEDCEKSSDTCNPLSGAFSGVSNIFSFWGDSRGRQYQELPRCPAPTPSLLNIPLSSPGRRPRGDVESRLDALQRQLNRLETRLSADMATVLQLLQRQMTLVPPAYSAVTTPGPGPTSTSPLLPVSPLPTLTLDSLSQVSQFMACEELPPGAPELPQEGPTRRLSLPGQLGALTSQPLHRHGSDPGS
Method: Briefly, Chinese hamster ovary (CHO) cells stably expressing the hERG channel were dislodged from tissue culture flasks and dispensed into PPC plates. […] During the recording, background leak currents were estimated by a 100 ms step to -80 mV from an initial holding potential of -70 mV and subtracted from the subsequent current measurement. The campaign was conducted in two phases using slight differences in recording protocol. In the first phase, the initial voltage pulse used a 100 ms step to -30 mV from a holding potential of -70 mV, a 2 s conditioning step to +25 mV, and a 2 s test step to -30 mV. During the second phase of the screen, the potential during the conditioning step was raised to +45 mV. In both phases of the campaign, a secondary voltage pulse was applied using the same parameters as the second phase initial pulse. The initial and secondary pulses were applied in the absence of compound, and upon application of 1 μM and 10 μM test concentrations. […]
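Also: peak tail current of the secondary pulse compared with the same well before compound.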

| Structure (SMILES) | hERG current change (%, negative = inhibition) at 10uM |
| --- | --- |
| COCCSc1ccccc1C(=O)Nc1ccccc1C(C)C | 3.89% |
| CC(C)(O)C(=O)NN(Cc1ccccc1)c1ccccc1 | 16.2% |
| Cc1ccc(NC(=O)CN2C(=O)c3ccccc3C2=O)nc1 | 6.21% |
| COc1ccc(OC)c(C2NC(=O)NC(C)=C2C(=O)Nc2ccc(C)cc2)c1 (centres unmarked) | 5.98% |
| CC(NC(=O)COC(=O)c1ccc(N(C)C)cc1)c1ccccc1 (centres unmarked) | 3.44% |
| O=S(=O)(NCC(c1cccnc1)N1CCN(c2ccc(F)cc2)CC1)c1ccccc1 (centres unmarked) | -53.2% |
| CN(C)S(=O)(=O)n1cnc([C@H]2c3c(ncn3Cc3ccccc3)C[C@H]3COC(=O)[C@@H]32)c1 | -4.15% |
| CCC(=O)Nc1sc2c(c1C(N)=O)CCN(Cc1ccccc1)C2.Cl | -53.3% |
| O=C(N/N=C\c1ccc(COc2ccc([N+](=O)[O-])cc2)o1)c1ccc(Cl)cc1 | -67.6% |
| Nc1nc(SCC(=O)NCCN2CCOCC2)nc2sc3c(c12)CCC3 | -65.9% |
| S=c1[nH]c2cnccc2n1Cc1ccccc1 | 12.4% |
| CCOC(=O)c1[nH]c2ccc(OC)cc2c1NC(=O)CCN1CCSCC1 | -5.8% |
| CN1CCN(c2nc3c(c(=O)[nH]c(=O)n3C)n2CCSc2nnnn2-c2ccccc2)CC1 | -17% |
| O=C(Nc1ccccc1C(F)(F)F)N1CCN(c2ccc3nnc(-c4ccc(F)cc4)n3n2)CC1 | -65.9% |
| NC(=O)c1cc(N2C(=O)C=CC2=O)ccc1Cl | 1.79% |
| COc1ccc(-c2cc(-c3ccccc3)n3ncnc3n2)cc1 | -60.9% |
| COc1cccc(CC(=O)Nc2nc3ccccc3[nH]2)c1 | 10.7% |
| CCOc1ccc(NS(=O)(=O)c2ccc(C(=O)NC3CCN(Cc4ccccc4)CC3)cc2)cc1 | 3.07% |
| Cc1ccc(C)c2[nH]c(=O)c(CCNC(=O)C(C)(C)C)cc12 | 8.5% |

| Structure (SMILES) | hERG current change (%, negative = inhibition) at 10uM |
| --- | --- |
| Cc1ccc(NC2CC(=O)N(c3ccc(C)cc3)C2=O)cc1 (centres unmarked) | -0.727% |
| O=C(CC(C(=O)O)C1CCCO1)Nc1cccc(C(F)(F)F)c1 (centres unmarked) | 5.84% |
| COC(=O)C1=C(c2c(C)noc2C)C[C@@H]2CC[C@H]1N2C(=O)NCCNC(C)=O | 22.2% |
| Br.Cc1cccc(N2C(=O)SC(SC(=Nc3ccccc3)Nc3ccccc3)C2=O)c1 (centres unmarked) | 15.3% |
| C[C@]12CCC(=O)C=C1CC[C@@H]1[C@@H]2C(=O)C[C@]2(C)C(=O)CC[C@@H]12 | 7.99% |
| Cc1c(NC(=O)CSc2nnnn2-c2ccc(F)cc2)c(=O)n(-c2ccccc2)n1C | -2.74% |
| CCCCn1c(N)c(N(CC(C)C)C(=O)c2cc(C)oc2C)c(=O)[nH]c1=O | 8.94% |
| CCOC(=O)C1CCN(S(=O)(=O)c2ccc(Cl)s2)CC1 | -13.3% |
| Cc1cccc(CSCCNC(=O)CSCc2ccc([N+](=O)[O-])cc2)c1 | -47.8% |
| CN1C(=O)/C(=C/c2ccc(OCc3ccc(C(=O)O)cc3)c(Cl)c2)NC1=S | 20.4% |
| Cn1c(N)c(C(=O)COC(=O)CCOc2ccc(C(C)(C)C)cc2)c(=O)n(C)c1=O | -60.6% |
| N=c1c(C(=O)NCC2CCCO2)cc2c(=O)n3ccccc3nc2n1C1CCCCC1 (centres unmarked) | -77.3% |
| Cc1cc(C(=O)COC(=O)c2ccncc2)c(C)n1Cc1ccco1 | 13.7% |
| CN(C)CCNc1nc2sc3c(c2c(=O)n1-c1ccc(F)cc1)CCCCC3 | -33.3% |
| Cc1cc(C)c(C(=O)COC(=O)c2cc([N+](=O)[O-])ccc2N2CCOCC2)cc1C | -4.07% |
| CCCc1c(C(=O)N/N=C/c2ccccc2C(F)(F)F)nnn1-c1nonc1N | 11.8% |
| COc1cc(S(=O)(=O)N(Cc2cccnc2)Cc2cccc(OC)c2OC)ccc1-n1cnnn1 | -46.5% |
| O=C(NCCNC1CCC(c2ccccc2)CC1)c1ccc(F)cc1 (centres unmarked) | -58.3% |
| c1ccc(-c2nn3nnnc3c3ccccc23)cc1 | -71.8% |

| Structure (SMILES) | hERG current change (%, negative = inhibition) at 10uM |
| --- | --- |
| CCOc1ccc(C(CC(=O)O)NC(=O)c2ccco2)cc1 (centres unmarked) | 11% |
| Cc1nc(CNC(=O)C2CCC(=O)N(Cc3cccc(F)c3)C2)sc1C (centres unmarked) | 5.68% |
| CN(C)CCCNC(=O)c1cc(C(=O)C2CCCCC2)c[nH]1 | -3.99% |
| CCn1nnnc1NCc1ccc(N2CCCC2)cc1 | 3.6% |
| Cc1ccc2[nH]c(-c3ccccc3)c(CN3CCCC3)c(=O)c2c1 | -12.2% |
| C=CCn1cccc(C(=O)Nc2cc(OC)ccc2OC)c1=O | 1.46% |
| O=C(/C=C/Nc1ccccc1F)c1cccs1 | 1.08% |
| COc1ccc2[nH]c(C)c(CCNC(=S)Nc3ccccc3OC)c2c1 | 8.79% |
| O=c1c2sccc2nc(SCc2cc(=O)n3ccccc3n2)n1Cc1ccccn1 | -22.3% |
| CCOC(=O)C1CCN(S(=O)(=O)c2cccc(-c3cn4cccnc4n3)c2)CC1 | -24.7% |
| CC(C)n1cnc2c(NCc3ccccc3)nc(NCc3ccccc3)nc21 | 0.281% |
| CC(=O)N/C(=C/c1ccc2c(c1)OCO2)C(=O)O | -2.32% |
| CC1(C)CC(=O)c2c(nc3ccccc3c2N)C1 | -28.8% |
| CC(=O)c1cccc(NC(=O)C(C)N(C)CC(=O)Nc2ccc(Cl)cc2)c1 (centres unmarked) | -5.14% |
| CC(=O)Oc1ccc(/C=N/NC(=O)C2CCCN2S(=O)(=O)c2ccc(Cl)cc2)cc1 (centres unmarked) | -28.1% |
| CN1CCN(C2Cc3ccccc3Sc3ccc(Cl)cc32)CC1.O=C([O-])/C=C\C(=O)[O-] (centres unmarked) | -65.9% |
| Cc1sc(NC(=O)CSc2nnc(C(C)C)n2C)c(C#N)c1C | -1.79% |
| COc1cc(NC(=O)CSCc2ccc(Cl)cc2)c(C(=O)O)cc1OC | 13.6% |
